COUP-TFII inh: NR2F2 transcriptional activity inhibitors, primary screen, cell-based, luciferase reporter, HEK293T, luminescence; COUP transcription factor 2 (Homo sapiens), P24468; HEK293T NGFI-A luciferase reporter; inhibition, % at 8.6 µM; actives 0.7% (n = 370,000);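 active = inhibition above a per-plate cutoff, mean inhibition of test wells between control levels plus 3 SD, cut at about 38% in these data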;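 note: cells cotransfected with COUP-TFII expression vector driving the NGFI-A reporter; 0% = median of COUP-TF2 test wells and 100% = reporter-only cells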
Target sequence (P24468 whole entry, looked up): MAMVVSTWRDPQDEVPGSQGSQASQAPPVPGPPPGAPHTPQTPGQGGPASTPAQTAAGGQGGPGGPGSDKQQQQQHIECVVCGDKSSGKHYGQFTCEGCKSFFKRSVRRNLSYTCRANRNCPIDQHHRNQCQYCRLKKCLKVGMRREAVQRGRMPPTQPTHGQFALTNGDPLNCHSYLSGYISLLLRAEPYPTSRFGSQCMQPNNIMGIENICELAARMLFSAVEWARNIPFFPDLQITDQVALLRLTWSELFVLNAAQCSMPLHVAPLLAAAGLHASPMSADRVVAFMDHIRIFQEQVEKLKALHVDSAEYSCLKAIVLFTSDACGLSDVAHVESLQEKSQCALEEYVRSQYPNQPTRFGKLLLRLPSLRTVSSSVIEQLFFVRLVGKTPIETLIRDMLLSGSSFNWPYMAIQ
Gli-Sufu block: Gli-Sufu pathway antagonists, primary screen, luciferase luminescence, Sufu-KO-LIGHT cells, uHTS. actives 0.74% (n = 340,000). AID 588413, 2011. inhibition, % at 5 µM. Sufu-KO-LIGHT fibroblasts, Gli luciferase reporter luminescence;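 active = inhibition above about 55%, limit read from the data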;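 note: 0% = DMSO-treated cells and 100% = wells with medium but no cells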
aDG glyco act: activators of alpha-DG glycosylation, primary screen, uHTS, Pro5-aDG cells, AlphaScreen | actives 0.22% (n = 360,000) | activation, % at 10 µM | alpha-DG glycosylation AlphaScreen (IIH6); 0% Pro5, 100% B10-LARGE cell signal;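 active = activation of at least 8% versus controls, or a plate z-score of at least 8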;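 note: Pro5 are CHO cells carrying HIG-tagged alpha-DG that lacks glycosylation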
GalR3 antag: GalR3 antagonists in HEK293 cells, primary screen, cell-based, fluorescence readout | HEK293 GalR3-CNG cAMP membrane potential fluorescence; galR3 body fused to GalR1 C-terminus | inhibition, % at 3 µM | actives 0.44% (n = 360,000) | Galanin receptor type 3 (Homo sapiens), O60755;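 active = inhibition above the screen-wide average plus 3 SD, cut at about 13% in these data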;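 note: forskolin and galanin both at EC90 stimulate the cells; cAMP rise reported by CNG channel membrane potential dye signal; 0% = forskolin plus galanin with DMSO and 100% = forskolin alone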
Env fusion inh: inhibitors of HIV-1 Env-driven cell-cell fusion, primary screen, HeLa-JRFL effector, CEM21 target cells, luciferase; inhibition, % at 12.3 µM; actives 1.1% (n = 360,000);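 active = mean replicate inhibition score of at least 50 and every replicate individually at or above 50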;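 note: 0% = plate neutral controls and 100% = maraviroc near 300 nM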
aDG conf: alpha-DG glycosylation enhancers, retest, confirmation, single concentration, Pro5-aDG cells; shares compounds with aDG glyco act; IIH6 AlphaLISA; scaled to LARGE-overexpressing B10 cells as 100%; activation, % at 10 µM (by protocol); actives 17% (n = 600); AID 651671, 2012;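 active = activation of at least 7% in one or more replicates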;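 note: cells exposed to compound for two days before detection; 0% = DMSO-treated Pro5 cells and 100% = DMSO-treated B10-LARGE cells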
* marks the source's active call; other numbers are inactive results; / = no result shown; ! = not confirmed by another sample; [ ] = another dose, or the depositor's remark. Hits are enriched below; roughly 2.1% of the tested compounds scored in any of these assays.

SMILES	COUP-TFII inh	Gli-Sufu block	aDG glyco act	GalR3 antag	Env fusion inh	aDG conf
CCCCOc1ncnc2c1[nH]c1ccc(OCC)cc12	-14.9	7.4	0.1	-6.4	/	/
Cc1onc(-c2c(F)cccc2Cl)c1C(=O)OCC(=O)NC(N)=O	13.8	-0.9	-0.2	-7.8	-4.6	/
COc1ccc(CCN(C)C(=O)c2cc(-c3ccccc3)nc3ccc(C)cc23)cc1OC	-9.5	-2.8	7.8*	1.1	4.0	-0.2
O=C(N[C@H]1CC[C@@H](CCNC(=O)C2CCOCC2)O[C@H]1CO)c1ccncc1	/	/	/	/	-5.4[16.7 µM]	/
C[C@@H]1CN([C@@H](C)CO)C(=O)c2cc(NC(=O)Nc3ccc(C(F)(F)F)cc3)ccc2O[C@@H](C)CCCCO[C@@H]1CN(C)Cc1ccccc1	/	/	/	/	44.1[16.7 µM]	/
N#C[C@H]1[C@@H](c2ccccc2)[C@H](CO)N1C(=O)c1cc(Cl)cc(Cl)c1	/	/	/	/	-36.2[16.7 µM]	/
C=CCOC(=O)[C@@H]1[C@H]2C(=O)O[C@H](c3ccccc3)[C@H](c3ccccc3)N2[C@H](c2ccc(OCCOC(=O)[C@@H]3C[C@@H]4C(=O)NCC(=O)N4[C@@H]3c3ccc(O)cc3)cc2)[C@@]12C(=O)Nc1ccc(I)cc12	/	/	/	/	-38.6[16.7 µM]	/
COCC(=O)Nc1ccc2c(c1)C(=O)N(C)[C@@H]1CC[C@@H](CC(=O)Nc3ccccc3)O[C@H]1CO2	/	/	/	/	-2.8[16.7 µM]	/
CC1Sc2ccc(C(=O)NCc3ccccn3)cc2NC1=O (configuration not stated)	-13.6	16.5	5.5*	0.3	-15.9	1.4
CC(C)Oc1cc(F)ccc1-c1cc(C(=O)Nc2ccc(C(C)C)cc2)[nH]n1	-2.1	/	11.7*	-8.0	/	-0.1
Cc1ccc(CN2CCc3c(OCc4ccc(F)cc4)cccc3C2=O)cc1	21.8	13.9	1.1	-6.4	54.3	/
Clc1ccc(-c2cc(C3CCNCC3)[nH]n2)cc1	11.6	9.6	6.9*	-7.3	2.2	1.3
COc1ccc(NC(=O)NC[C@@H]2CC[C@@H](Cc3ccc(-c4ccccc4)cc3)O2)cc1	1.4	-5.2	6.4*	-4.4	31.4	0.7
Cn1c(=N)n(CC(=O)c2ccc(F)cc2)c2ccccc21	5.3	-50.0	3.8*	-8.8	-31.2	2.9
CCNC(=O)/N=C1/NC(=O)C(C(C)C)O1 (configuration not stated)	-1.3	-6.1	21.8*	-1.1	-0.2	-1.0
CC(OC(=O)c1ccc(Cl)nc1)C(=O)NCc1ccc2c(c1)OCO2 (configuration not stated)	8.8	-10.3	7.2*	-4.5	-2.5	-0.9
CCOC(=O)CSc1ccc2nnc(-c3cccs3)n2n1	10.5	2.0	9.1*	4.6	-7.6	0.4
CNC[C@@H]1OCCCC[C@H](C)Oc2ccc(NC(=O)c3ccccc3)cc2C(=O)N([C@@H](C)CO)C[C@H]1C	/	/	/	/	2.3[16.7 µM]	/
CCOC(=O)c1ccc(N2C(=O)c3n[nH]c(C)c3C2c2ccccc2)cc1 (configuration not stated)	-14.1	-8.0	27.6*	-6.4	-29.6	-0.6
C[C@H]1CN([C@@H](C)CO)C(=O)Cc2cc(NC(=O)Cc3ccccc3)ccc2O[C@@H]1CN(C)S(=O)(=O)c1cccs1	/	/	/	/	10.1[16.7 µM]	/
C[C@H]1CN([C@@H](C)CO)C(=O)c2cc(C#Cc3cccnc3)cnc2O[C@@H]1CN(C)C(=O)CC1CC1	/	/	/	/	-14.0[16.7 µM]	/
C[C@H]1CN([C@@H](C)CO)C(=O)c2cc(NC(=O)C3CC3)ccc2O[C@@H]1CN(C)C(=O)Nc1ccc(F)cc1	/	/	/	/	5.7[16.7 µM]	/
COc1ccccc1OCC(=O)Nc1ccc(NC(=O)COc2ccccc2OC)cc1	4.9	-6.8	0.0	-2.7	27.4	/
Cc1nc2cc(NC(=O)c3ccc([N+](=O)[O-])s3)ccc2s1	-21.8	26.1	10.7*	-2.5	39.8	5.1*
COc1cccc(S(=O)(=O)N(C)C[C@H]2OCc3ccccc3-c3ccccc3C(=O)N([C@H](C)CO)C[C@@H]2C)c1	/	/	/	/	14.5[16.7 µM]	/
SMILES	COUP-TFII inh	Gli-Sufu block	aDG glyco act	GalR3 antag	Env fusion inh	aDG conf
Cc1ccc(OCCNCc2ccccc2)c(C)c1	-15.2	14.8	0.4	-8.9	2.3	/
CC1(C)N=C(N)N=C(N)N1c1ccccc1	7.7	4.7	-0.3	-1.5	/	/
N#Cc1ccsc1NC(=O)c1cccc(-n2cnnn2)c1	11.0	-17.2	10.6*	11.1	-30.8	7.1*
Cc1cccc(Nc2nc(N)nc(CN3CCN(c4ccc(F)cc4)CC3)n2)c1	15.7	7.0	11.8*	-2.8	-26.2	0.9
CC1(C)CC2CC(C)(CN2S(=O)(=O)c2ccc(C(=O)Nc3cc(S(=O)(=O)N4CCOCC4)ccc3Cl)cc2)C1 (configuration not stated)	35.9	3.3	0.4	-4.0	-16.3	/
CCO[C@@H]1OC(C(=O)N2CCCC2)=C[C@H](c2ccc3c(c2)OCO3)[C@H]1CCCO	/	/	/	/	0.4[16.7 µM]	/
CCC(C)(C)NC(=O)C(c1ccc(C)cc1)N(CC1CCCO1)C(=O)CNC(=O)c1cccs1 (configuration not stated)	5.7	1.9	0.3	-9.9	23.1	/
COc1ccc(-c2ccc3c(c2)S(=O)(=O)c2cccc(C(=O)NCc4cccc(OC(F)(F)F)c4)c2C3=O)cc1OC	/	15.7	18.3*	/	/	0.8
COc1ccc2c3c([nH]c2c1)[C@@H](CO)N(C(=O)Nc1ccc(F)cc1)CC31CN(S(=O)(=O)c2cccc(C)c2)C1	/	/	/	/	15.1[16.7 µM]	/
COCCNC(=O)C[C@@H]1C[C@@H]2c3cc(NC(=O)c4ccc5c(c4)OCO5)ccc3O[C@@H]2[C@H](CO)O1	/	/	/	/	-6.4[16.7 µM]	/
Cc1ccccc1Nc1c(-c2ccc(N3CCOCC3)cc2)nc2cnccn12	-62.5	-30.7	0.2	3.1	-38.2	/
CCc1cc(CNC(=O)c2ccc3nc(Cc4ccc(OC)c(OC)c4)oc3c2)on1	8.7	18.8	8.2*	7.5	2.3	2.4
Cc1c(C(=O)N(Cc2ccc(Cl)cc2)C2CCS(=O)(=O)C2)oc2ccccc12 (configuration not stated)	-14.8	0.1	2.3*	-5.8	9.6	-0.5
CCC(=O)N(C)C[C@@H]1Oc2cc(C#CC(C)(C)O)ccc2S(=O)(=O)N([C@@H](C)CO)C[C@H]1C	/	/	/	/	-11.8[16.7 µM]	/
Cc1ccc(S(=O)(=O)N(C)C[C@@H]2Oc3ccc(NS(=O)(=O)c4cn(C)cn4)cc3CC(=O)N([C@H](C)CO)C[C@H]2C)cc1	/	/	/	/	-0.4[16.7 µM]	/
O=C(Nc1cccc(Cl)c1)N[C@@H]1CC[C@H](CCNC(=O)C2CCOCC2)O[C@H]1CO	/	/	/	/	-20.2[16.7 µM]	/
COc1ccc(/C(CC2(O)C(=O)Nc3ccccc32)=N\O)cc1 (configuration not stated)	-1.1	2.9	6.6*	-1.0	-1.2	0.7
CC(=O)c1cccc(NC(=O)CSc2ccc(-c3sc(C)nc3C)nn2)c1	9.4	2.5	-0.1	-2.7	21.3	/
Clc1ccc(SCc2cc(N3CCOCC3)nc(-c3ccccn3)n2)cc1	14.6	29.8	8.5*	-4.6	19.2	4.0*
CC1(C(=O)Nc2ccc3c(c2)OCCO3)CSCC(=O)N1C1CC1 (configuration not stated)	2.3	/	8.6*	2.3	-3.2	0.7
